Source: PubChem (The Scripps Research Institute Molecular Screening Center)
DAX1 inh-1 – DAX1 (NR0B1) inhibitors, primary screen, cell-based, HEK293, Gal4-DAX1, luciferase luminescence | Nuclear receptor subfamily 0 group B member 1 (Homo sapiens), P51843 | HEK293 Gal4-DAX1 luciferase reporter | inhibition, % at 6.75 µM | 340,000 compounds, 0.99% hits | AID 504766, 2011;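 active means inhibition above the mean over all tested compounds plus 3 SD, cut at about 4.2% in these data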;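 further: 0% = DAX1-transfected cells with DMSO and 100% = empty-vector control cells with DMSO; inhibition shows as a rise in luminescence from relieved DAX1 repression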
Target sequence (P51843 207-470 limits assumed): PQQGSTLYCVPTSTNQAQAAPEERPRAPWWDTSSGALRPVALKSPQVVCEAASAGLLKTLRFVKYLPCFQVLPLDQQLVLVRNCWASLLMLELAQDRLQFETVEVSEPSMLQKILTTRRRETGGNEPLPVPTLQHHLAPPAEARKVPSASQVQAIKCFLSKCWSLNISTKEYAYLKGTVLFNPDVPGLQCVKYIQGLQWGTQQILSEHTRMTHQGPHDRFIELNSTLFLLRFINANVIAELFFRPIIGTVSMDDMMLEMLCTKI
AHR activator – AHR activators, primary screen, cell-based, luminescence, luciferase reporter, human. 320,000 compounds, 2.5% hits. AHR-responsive luciferase reporter cells. Aryl hydrocarbon receptor (Homo sapiens), P35869. activation, % at 5 µM. AID 2796, 2010; in the data active means activation above about 47%;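 further: 0% = vehicle wells and 100% = reference agonist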
ssDAF12 agonist – S. stercoralis DAF-12 nuclear receptor activators, primary screen, cell-based, luminescence, HEK293, GRIP1 co-expression, lit1-tk-luc; HEK293 ssDAF-12/GRIP1 lit1-tk-luc reporter; % of 3 µM dafachronic acid response; activation, % at 6.8 µM; AID 652126, 2013; 370,000 compounds, 1% hits;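 active means activation above the mean over all tested compounds plus 3 SD, cut at about 0.9% in these data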;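 further: 0% = DMSO-only wells and 100% = 3 µM delta7-dafachronic acid wells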
hcDAF12 agonist – H. contortus DAF-12 nuclear receptor activators, primary screen, cell-based, luminescence, HEK293, lit1-tk-luc reporter | activation, % at 6.8 µM | HEK293 hcDAF-12 lit1-tk-luc reporter; 0% DMSO, 100% Δ7-dafachronic acid | 370,000 compounds, 1.4% hits;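 active means activation above the mean of all tested compounds plus 3 SD, cut at about 5.5% in these data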;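 further: 100% = response to 3 µM Δ7-dafachronic acid high control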
DAX1 inh-2 – DAX1 (NR0B1) inhibitors on StAR promoter, primary screen, cell-based, luminescence, SF-1 (NR5A1), full-length DAX-1 | AID 652010, 2013 | 370,000 compounds, 1.1% hits | HEK293T StAR-luciferase reporter, SF-1/DAX-1 repression relief | inhibition, % at 6.8 µM;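 active means inhibition above the mean over all tested compounds plus 3 SD, cut at about 3.6% in these data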;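 further: 0% = DAX-1 cells with DMSO and 100% = cells lacking DAX-1 with DMSO; higher inhibition means more luminescence from relief of DAX-1 repression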
hgDAF-12 ag – H. glycines DAF-12 receptor agonists, primary screen, cell-based, luminescence, HEK293, GAL4 fusion, UAS-luciferase; 370,000 compounds, 1.8% hits; HEK293 GAL4-hgDAF12 UAS-luciferase reporter, agonist luminescence; normalized to butyrate control; AID 687014, 2013; Nuclear hormone receptor DAF-12 (Heterodera glycines), GAL4 fusion; activation, % at 6.8 µM;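 active means activation above a cutoff set at the mean of all screened compounds plus 3 SD, cut at about 10% in these data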;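 further: 0% = DMSO wells and 100% = sodium butyrate wells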
* marks the source's active call; other numbers are inactive results; x = no result shown. A selection: hits, their analogues and other compounds. The true share with any hit is near 5.7%.

SMILES | DAX1 inh-1 | AHR activator | ssDAF12 agonist | hcDAF12 agonist | DAX1 inh-2 | hgDAF-12 ag
O=C(CCc1nc2ccccc2c(=O)[nH]1)NCc1ccco1 | 5.4* | 0.8 | -1.2 | 0.8 | 1.4 | -4.4
Cc1cccnc1NC(=O)c1ccc(NS(=O)(=O)c2ccc3[nH]c(=O)[nH]c3c2)cc1 | 1.1 | -4.0 | -0.8 | 4.1 | 0.1 | 2.4
CC(=O)Nc1cccc(-c2csc(Nc3cc(C)ccn3)n2)c1 | 1.4 | 109.2* | -1.2 | 0.5 | 3.5 | 10.9*
COc1ccccc1NS(=O)(=O)c1cc(NC(=O)c2[nH]c(C)c(C(C)=O)c2C)ccc1N1CCOCC1 | 1.3 | 34.0 | -1.1 | 3.9 | 4.0* | -8.7
CC1=C(C(=O)OC2CCCCC2)C(c2ccc(N(C)C)cc2)NC(=O)N1 (configuration not stated) | -1.2 | -1.5 | -1.8 | -1.7 | 0.0 | -2.2
Cc1cc(-n2c(C)cc(C(=O)COc3ccc(Cl)cc3C(N)=O)c2C)no1 | -0.1 | 47.3* | -0.8 | -0.2 | -0.2 | -0.9
O=c1[nH]c(COc2ccccc2)nc2ccccc12 | 4.1 | 0.5 | -0.5 | -1.4 | 0.3 | 8.9
COc1ccccc1NC(=O)c1cccc2c(Br)cccc12 | -0.9 | 53.1* | -0.9 | 0.6 | -0.8 | -1.6
Cc1cccc(NC(=O)C2CCCN(c3nc(C)cc(C)n3)C2)c1 (configuration not stated) | -0.5 | 6.7 | x | x | x | x
C=CCN(C(=O)CCC(=O)Nc1cc(C)on1)C(C(=O)NC1CCCC1)c1ccc(OC)cc1OC (configuration not stated) | 0.7 | 4.0 | -1.3 | -1.8 | 0.0 | 0.4
COc1ccc(CN2CCN(Cc3ccc(Br)cc3)CC2)c(OC)c1OC | -2.0 | 0.3 | -1.4 | -3.0 | -0.8 | -5.3
Cc1csc(NC(=O)CSc2nccn2C)n1 | 0.5 | 14.4 | -0.6 | 1.9 | 2.5 | 3.6
COCCNC(=O)C1(C)C=CC2(CCCCC2)N1C(=O)c1ccccc1 (configuration not stated) | 4.7* | 5.5 | -0.7 | -0.3 | -0.4 | 1.9
O=S(=O)(c1ccc(Cl)cc1)N1CCCCCC1 | -0.3 | 11.7 | -1.3 | -0.2 | 0.9 | 0.2
Nc1nnnn1/N=C/c1ccc(O)cc1 | 2.2 | -1.3 | -1.3 | -1.1 | 0.4 | -1.4
COc1ccc(-n2nnc3c(=O)n(CC(=O)N4CCCc5ccccc54)cnc32)cc1 | -0.5 | 2.3 | -0.5 | 0.9 | -1.0 | -2.0
CCCCCCN1C=CC=C/C1=C\C=C(C#N)C#N | x | 1.3 | -2.0 | -1.0 | -0.3 | -0.3
CCC(CO)Nc1ccn2nc(-c3cccs3)cc2n1 (configuration not stated) | x | x | -0.4 | 3.6 | 3.9* | 11.2*
O=[N+]([O-])c1ccc(-c2ccc(/C=N/Nc3nc(NCc4ccccc4)nc(N4CCOCC4)n3)o2)cc1 | -2.4 | 3.9 | -1.4 | -2.5 | 0.0 | 1.7
C/C(=N\NC(=O)c1ccco1)c1cc(Cl)sc1Cl | 2.2 | 6.8 | -0.1 | 2.3 | 3.8* | 6.9
Cc1cc(C(=O)Nc2ccccc2N2CCOCC2)ccc1[N+](=O)[O-] | -0.1 | 72.1* | -1.1 | -1.4 | 0.4 | -0.6
Cc1ccc(C(=O)O/N=C(\N)c2ccccn2)cc1 | -2.8 | -11.7 | -1.9 | -2.2 | -0.6 | -8.5
COc1ccc(N=Nc2cc(OC)c(N)cc2OC)cc1 | -3.7 | x | -0.3 | 2.4 | -0.7 | 1.6
O=C(Nc1ccc(N2CCN(C(=O)c3ccccc3F)CC2)cc1)c1ncn[nH]1 | -0.2 | 2.8 | 0.0 | -1.5 | 0.1 | -1.8
CSc1ccccc1OCc1cc(C(=O)NC(C)Cc2cccc(C)n2)no1 (configuration not stated) | -0.7 | 52.6* | -1.9 | -3.7 | -2.4 | -1.6
SMILES | DAX1 inh-1 | AHR activator | ssDAF12 agonist | hcDAF12 agonist | DAX1 inh-2 | hgDAF-12 ag
COc1ccccc1CNC(=O)CSc1ccccc1 | 0.5 | 6.7 | -0.9 | 1.6 | 3.0 | 10.6*
Nc1cccc(NC(=O)c2cccs2)c1 | 2.6 | 21.5 | 0.2 | 4.0 | -0.2 | 3.9
CC(=O)c1cccc(NC(=O)NC2CCCCCCC2)c1 | 1.3 | 7.8 | -1.0 | 2.7 | 0.1 | 0.4
O=C(COc1ccccc1Cl)NC(=S)N1CCc2ccccc21 | -0.2 | 8.5 | -1.2 | 5.9* | 1.0 | 2.0
COc1cccc2sc(Nc3nnc(-c4ccccc4Cl)o3)nc12 | -2.3 | 62.6* | -0.3 | 2.6 | -4.6 | 4.0
CC1CCN(CC2C(=O)O[C@@H]3C[C@@]4(C)CCC[C@H](C)C4=C[C@H]23)CC(C)(C)C1 (some centres not stated) | -2.7 | 0.3 | -1.3 | 0.8 | -0.8 | -4.7
COc1ccc(OCc2cc(C(=O)N(C)C3CCOCC3)no2)c2ccccc12 | 1.9 | 16.1 | 1.0* | 4.5 | 0.0 | 4.2
COc1cccc(-c2c(C(=O)N/N=C(\C)c3cccnc3)nnn2-c2nonc2N)c1 | 0.5 | 61.7* | -1.2 | -1.9 | 0.7 | 1.8
CC(OC(=O)c1cccnc1SCc1cc(=O)n2ccccc2n1)c1ccccn1 (configuration not stated) | 1.2 | 73.0* | -0.6 | 3.3 | -0.2 | -1.3
CCOC1=C2[C@@H](CN(S(=O)(=O)c3ccc(C)cc3)[C@H]2c2cccs2)[C@H]2C(=O)N(c3ccccc3)C(=O)[C@H]2C1 | x | x | -0.9 | -0.2 | 0.9 | 0.1
O=C(CSc1nnc(NC(=O)c2ccccc2Cl)s1)NC1CC1 | 2.0 | 7.5 | -0.3 | 5.6* | 1.0 | 7.1
CCCCCCS(=O)Cc1ccccc1 (configuration not stated) | 0.2 | -3.3 | -0.9 | -0.2 | -0.5 | 1.3
COc1ccc(C(=O)c2sc3nc(-c4ccc(OC)cc4)ccc3c2N)cc1 | 0.5 | 8.7 | -0.6 | -0.5 | 0.7 | -0.8
COc1cccc(-c2nn(C)c3sc(C(=O)N4CCN(c5ccccn5)CC4)cc23)c1 | -2.2 | 58.0* | x | x | x | x
COc1ccc(-c2nc(-c3ccccn3)no2)cc1 | -6.6 | -14.4 | -3.5 | -7.8 | -2.2 | -19.8
CCNC(=O)c1ccc(NC(=O)CC2SC(N3CCCC3)=NC2=O)cc1 (configuration not stated) | -0.1 | -1.3 | 1.1* | 1.9 | 0.1 | -0.3
O=C(O)CCCCCn1c(SCc2cc(=O)n3ccccc3n2)nc2ccsc2c1=O | -1.6 | -0.8 | -0.6 | -2.1 | -0.4 | -2.0
